Bioassay records deposited in PubChem by several laboratories.
A selection: hits, their analogues and other compounds. The true share with any hit is near 3.6%.
NRP1-CendR mod: modulators of CendR peptide binding to human neuropilin-1 | FAM-RPARPAR peptide binding to NRP-1, fluorescence polarization | inhibition, % at 25 µM | 360,000 compounds, 0.85% hits;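 active means inhibition or corrected inhibition above about 18%, plus a signal ratio from 0.5 to 1.5, limit read from the data, passing the limit was not always enough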
CRFBP-R2 block: antagonists of CRF-binding protein/CRF-R2 receptor complex; HEK293 CRF-R2/CRF-BP, CRF-induced calcium fluorescence; inhibition, % at 11.8 µM; 350,000 compounds, 0.59% hits;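 active means inhibition of the ligand-induced calcium signal above about 50% at the single tested concentration, limit read from the data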
FAS-TE inh: FAS thioesterase (human) inhibition. 360,000 compounds, 0.67% hits. P49327. inhibition, % at 15 µM. AID 602261. recombinant FAS-TE, OMFH fluorogenic substrate, fluorescence endpoint;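 active means compounds whose normalised, plate-corrected inhibition of enzyme fluorescence in the single-dose primary screen is 50% or more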
NadD block: blocks S. aureus nicotinate mononucleotide adenylyltransferase; purified NadD enzyme, colorimetric absorbance read-out; inhibition, % at 20 µM; 360,000 compounds, 0.78% hits; AID 602399; in the data active means inhibition above about 26%
Myeloid diff MLP: myeloid differentiation induction. 360,000 compounds, 1% hits. ER-HoxA9 myeloid progenitors, lysozyme-GFP differentiation, flow cytometry. calls only at 10 µM. AID 624256;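 active means normalized GFP-positive differentiation at or above the plate's own cutoff, the solvent-only control mean plus 3 SD; inconclusive means no clear call, values can overlap the other calls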;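 further: cells exposed to compound for four days before flow analysis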
Myeloid diff CP1: compounds promoting myeloid differentiation; shares compounds with Myeloid diff MLP; ER-HoxA9 myeloid progenitors, GFP/Mac1 double-positive flow; calls only; 2,300 compounds, 2% hits;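 active means share of green or green-and-red cells above 9 and 9% in run 1 or 4 and 3% in run 2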
GFP autofluor: counter-screen for myeloid differentiation promoters: compound fluorescence; shares compounds with Myeloid diff MLP; ER-HoxA9 myeloid progenitors, no estrogen, GFP autofluorescence flow cytometry; vehicle wells 0%, positive control 100%; fluorescence response, % (no concentration beside the values); 2,300 compounds, 7.4% hits; AID 651707;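 active means over 5% cells positive for green fluorescent reporter, or over 2% positive for both it and APC stain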
A number is an active result; . = inactive; ? = inconclusive; / = not tested or not shown; + = active, no number.

SMILES	NRP1-CendR mod	CRFBP-R2 block	FAS-TE inh	NadD block	Myeloid diff MLP	Myeloid diff CP1	GFP autofluor
O=C(Nc1cccc(NC(=O)c2nccc3ccccc23)c1)c1ccco1	.	.	.	.	+	.	.
Cc1ccc(/C=C/C(=O)N2CCc3ccccc32)o1	.	.	.	.	.	.	.
COc1ccc(-n2c(=S)[nH]c3cc(C(=O)NCc4ccco4)ccc3c2=O)cc1OC	.	.	.	.	.	/	/
N#CCCN(C(=O)COc1ccc(C#N)cc1)c1ccc(F)cc1	.	.	.	.	.	.	.
Cc1cccc(C(=O)NC(=S)Nc2ccc(N3CCOCC3)cc2)c1	.	.	.	.	.	/	/
C=C1CCN([C@@H](CC(C)C)C(=O)NCc2ccc(Cl)cc2)S(=O)(=O)c2ccccc21	.	.	.	.	.	/	/
O=C(CCNS(=O)(=O)c1ccccc1)OCc1ccc([N+](=O)[O-])cc1	.	.	.	.	.	/	/
CCOC(=O)N1CCN(C(=O)C2CCN(S(=O)(=O)N3CCCC3)CC2)CC1	.	.	.	.	+	.	.
Cc1noc(C)c1C(=O)OCC(=O)Nc1ccccc1SCC#N	.	.	.	.	+	.	57
CCCCOCCCNC(=O)N[C@H](C(=O)OC)C(C)C	.	.	.	.	+	.	.
CC(=O)O[C@]1(C(C)=O)CC[C@H]2[C@@H]3C=C(Cl)C4=CC(=O)[C@@H]5C[C@@H]5[C@]4(C)[C@H]3CC[C@@]21C	.	.	.	.	.	/	/
Cc1ccc(Oc2ccc(C(F)(F)F)cc2[N+](=O)[O-])c([N+](=O)[O-])n1	.	.	.	.	.	/	/
Cc1cc(C)n2nc(C(=O)N/N=C/c3ccccc3Cl)nc2n1	.	.	.	.	.	/	/
CCOc1ccc(CCNC(=O)CN(C)S(=O)(=O)c2cccc3nsnc23)cc1OCC	.	.	.	.	.	/	/
O=C(CN(CC1CCCO1)C(=O)CCC(=O)Nc1ccccn1)NCC1CCCO1 (stereo not given)	.	.	.	.	.	/	/
CC(C)(C)[C@@H]1C=C(C(=O)O)[C@H](c2ccc(Cl)cc2)N1S(=O)(=O)c1ccccc1	.	.	.	.	+	.	.
OC1NC(=S)N(c2ccccc2)C1O (stereo not given)	.	.	.	.	.	/	/
COc1ccccc1C(C)NC(=O)c1cc(=O)[nH]c2ccccc12 (stereo not given)	.	.	.	.	.	/	/
O=C(O)CN1C(=O)/C(=C\c2ccc(OC(=O)c3ccco3)cc2)SC1=S	.	.	.	.	.	/	/
CC1Cc2ccccc2N1C(=O)c1ccnc(C(C)(C)C)c1 (stereo not given)	.	.	.	.	+	.	.
C=CCn1cnnc1SCC(=O)N(C1CCCCC1)C1CCS(=O)(=O)C1 (stereo not given)	.	.	.	.	.	.	.
Cc1ccc(S(=O)(=O)N(CC(=O)N(C)C)c2cccc([N+](=O)[O-])c2)cc1	.	.	.	.	+	.	.
COC(=O)[C@@]1(Cc2ccccc2)[C@H]2C(=O)N(C)C(=O)[C@H]2[C@H]2CN=C(SCC(=O)c3ccccc3)N21	.	.	.	.	.	/	/
O=C(NC1CCN(Cc2ccccc2)CC1)C1CCN(S(=O)(=O)c2ccc(Cl)cc2)CC1	.	.	.	.	.	/	/
CN1CCN(Cc2cccc(Oc3ccc(Cl)cc3)c2)CC1	.	.	.	.	/	/	/
SMILES	NRP1-CendR mod	CRFBP-R2 block	FAS-TE inh	NadD block	Myeloid diff MLP	Myeloid diff CP1	GFP autofluor
O=C(O)c1ccccc1Nc1ccc([N+](=O)[O-])cc1	.	.	.	.	.	+	.
Cn1cc(-c2cccc(C(F)(F)F)c2)cc(C#N)c1=O	.	.	.	.	+	.	.
CCN1CCN(Cc2cccc(Oc3ccc(Cl)cc3)c2)CC1	.	.	.	.	+	.	.
Cc1ccc(/C=C2/NC(=O)N(Cc3ccccc3)C2=O)s1	.	.	.	.	.	/	/
Cc1cccc(Nc2nc(NCC3CCCO3)nc(N)c2[N+](=O)[O-])c1 (stereo not given)	.	.	.	.	+	.	.
CCN1C(=O)[C@@H]2[C@@H](c3ccc(-c4cccc(Cl)c4)c(OC)c3)N3CCCC[C@@]3(C(=O)OC)[C@@H]2C1=O	.	.	.	.	+	.	.
S=C(c1cn(Cc2ccc(Br)cc2)c2ccccc12)N1CCOCC1	.	.	.	.	.	.	.
CN(C)S(=O)(=O)c1ccc(Cl)c(NC(=O)CN2C(=O)NC(C)(C3CC3)C2=O)c1 (stereo not given)	.	.	.	.	.	/	/
O=C(C[C@H]1C[C@H](C(=O)N2CCOCC2)[C@@]2(CCC3CCCC3)c3[nH]c4cc(-c5ccco5)ccc4c3CCN2C1=O)NCc1ccco1	.	.	.	.	.	/	/
CC(C(=O)NNS(=O)(=O)c1cccc(C(F)(F)F)c1)n1nnc(N2CCOCC2)n1 (stereo not given)	.	.	.	.	+	.	.
Cc1ccc(CNC(=O)COC(=O)c2nc(-c3ccccc3)oc2C)cc1	.	.	.	.	.	.	.
COc1ccc2nc3ccccc3nc2c1NC(=O)c1ccc(Br)cc1	.	.	.	.	+	.	5.4
O=C(O)c1cccc(Cn2c(Cl)c(/C=N/NC(=O)c3cc4ccccc4cc3O)sc2=O)c1	.	.	.	.	.	/	/
O=C(NCCO)c1cccc(S(=O)(=O)N2CCCCC2)c1	.	.	.	.	.	.	.
NC(=O)c1cc(Br)cc(C2CCCCC2)c1O	.	.	.	.	.	/	/
Cc1cc(C)c(S(=O)(=O)Nc2nnc(C)s2)c(C)c1	.	.	.	.	.	.	.
CN1CCN(c2cc3c(c4c2[nH]c2ccccc24)C(=O)CC(C)(C)C3)CC1	.	.	.	.	.	.	.
CCOC(=O)c1ccc(/C=C2\c3ccccc3C(=O)N2c2ccccc2)cc1F	.	.	.	.	.	/	/
Cc1ccc(Cc2c[nH]c(=S)s2)cc1	.	.	.	.	+	.	.
CCCC[n+]1ccn(C2=C([O-])c3ccccc3C(=O)/C2=N\S(=O)(=O)c2ccc(Br)cc2)c1	.	.	.	.	.	.	.
CC(=O)Nc1ccc(CC(=O)NCCC(c2ccccc2)c2ccccc2)cc1	.	.	.	.	+	.	.
CCCCc1c(CCC)c(=N)c2ccccc2n1C	.	.	.	.	.	.	.
CCCCCCOC(=O)C(C#N)c1nc2ccccc2nc1N1CCN(CC)CC1 (stereo not given)	.	.	.	.	+	.	.
Cc1ccc2nc(/C(C#N)=C\c3ccc(N4CCOCC4)o3)[nH]c2c1	.	.	.	.	+	.	29
CCc1nn(CC(=O)NCCCN2CCN(C)CC2)c(=O)c2cc3sc(C)cc3n12	.	.	.	.	.	/	/
